Measured values as given in PubChem BioAssay AID1063 (University of Pittsburgh Molecular Library Screening Center, 2008).
In all, about 200,000 compounds went through this assay and about 18,000 (9%) were called active. This is one part of a sample in which actives are shown more often than they occur. Cut-off read from the data, not from the text of the source: active = inhibition above about 50%; inactive = the rest.

Test: Leishmania major promastigote growth inhibition, primary screen (AID 1063);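 note: promastigotes grown with compound for 44 hours at 28 °C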
Settings: Leishmania major promastigotes, resazurin fluorescence viability; at 10 µM; hits give high values

SMILES | inhibition
COc1cccc(CNC(=O)CCC2CCCN(Cc3ccc(OC(F)F)cc3)C2)c1 (centres undefined) | 98.5% (active)
Cc1ccc(Sc2ccncc2S(N)(=O)=O)cc1 | 84.9% (active)
Cc1cc(NC(=O)CSc2nnc(Nc3ccccc3F)s2)no1 | 0.51% (inactive)
CCOC(=O)C1CCN(S(=O)(=O)c2cc(F)ccc2OC)CC1 | 6.21% (inactive)
Cc1cccc(NC(=O)c2cccc(C(F)(F)F)c2)c1 | 13.2% (inactive)
Cc1cc2ccccc2n1CCC(=O)O | -7.95% (inactive)
COc1cc(NC(=O)c2cc([N+](=O)[O-])ccc2Br)ccc1NC(=O)c1ccco1 | 99% (active)
O=C(CSc1nc(O)c(Cc2ccccc2)c(=O)[nH]1)Nc1nc2c(s1)CCCC2 | 2.85% (inactive)
Cc1cc(C)cc(NC(=S)NCc2ccc(F)cc2)c1 | 16.7% (inactive)
Cc1ccccc1OCc1nnc(SCC(=O)N2c3ccccc3Sc3ccc(Cl)cc32)o1 | 11.3% (inactive)
O=S(=O)(c1cccc(C(F)(F)F)c1)N1CCN(c2cnccn2)CC1 | -1.36% (inactive)
Fc1ccc(CNCc2ccc(Br)cc2)cc1 | 84.8% (active)
CCn1c(NC(=O)c2ccccc2)c(-c2cccs2)c(=O)c2ccccc21 | 0.95% (inactive)
O=S(=O)(NCc1ccccc1)c1ccc(S(=O)(=O)N2CCCC2)cc1 | -7.35% (inactive)
O=C(O)c1cnn2c(C(F)(F)F)cc(-c3ccccc3)nc12 | -4.02% (inactive)
COc1ccccc1-n1ccnc1SCC(=O)NC(C)(C)C | -1.52% (inactive)
COc1ccc(OCC(=O)N2CCN(C(=O)COc3ccccc3)CC2)cc1 | -5.93% (inactive)
CC1(C)CC(=O)C=C(N2CCOCC2)C1 | -0.57% (inactive)
O=C(NCCCN1CCCCCC1)c1ccc(N2CCCC2=O)cc1 | 0.31% (inactive)
COC(=O)c1cc(C(=O)CSc2nc(C)cc(C)n2)ccc1O | -2.37% (inactive)

SMILES | inhibition
CN(c1ccccc1)S(=O)(=O)c1cc(C(=O)OCC(=O)N2CCN(C(=O)c3ccco3)CC2)ccc1Cl | -3.3% (inactive)
COc1ccc(C)cc1NC(=O)C(Sc1ccccc1)c1ccccc1 (centres undefined) | 3.92% (inactive)
CCN1CCC2(CCN(Cc3cn[nH]c3-c3ccc(OC)c(F)c3)C2)C1 (centres undefined) | 1.79% (inactive)
O=C(CN1CCN(c2ccc(F)cc2)CC1)Nc1cccc(C(F)(F)F)c1 | -7.62% (inactive)
Cc1cc(C)n(-c2nc(SCC(=O)N3CCCC3)c3c4c(sc3n2)CCCC4)n1 | 63.1% (active)
CCn1c(COc2ccc(OC)cc2)nnc1SCC(=O)Nc1cc(OC)ccc1OC | 60.8% (active)
CC(=O)c1c(C)[nH]c(C(=O)OCC(=O)NCCC(C)C)c1C | 3.75% (inactive)
O=C(CCCCCNC(=O)c1ccccc1)N/N=C/c1ccccc1 | -3.34% (inactive)
C=CCn1c(CCc2ccc(OC(C)C)cc2)n[nH]c1=S | 1.12% (inactive)
C=CCN(CC=C)C(=O)COC(=O)c1n[nH]c2ccccc12 | 1.59% (inactive)
CCC(CC)C(=O)N1CCN(c2cccc(C)c2C)CC1 | -3.72% (inactive)
CCCC(O)(CCC)C(=O)NN(C(=O)CCl)c1cccc(C)c1 | 82.9% (active)
CCOc1ccc(C(C)C)cc1S(=O)(=O)n1nc(C)cc1C | 0.47% (inactive)
CC(=O)Nc1cccc(-c2nc3ccccc3s2)c1C | 17.8% (inactive)
COc1ccc(C(=O)NC2CCN(C(=S)NCCc3ccccc3)CC2)cc1 | -3.89% (inactive)
Cc1cc(C)c2cc(CN(Cc3cccs3)Cc3nnnn3CC3CCCO3)c(=O)[nH]c2c1 (centres undefined) | 48.9% (inactive)
Cc1cccc(C(=O)NCC(=O)OCC(=O)N2CC3(C)CC2CC(C)(C)C3)c1 (centres undefined) | 43.9% (inactive)
Cc1cc2ccccn2c1C(=O)c1cccc(S(=O)(=O)N2CCOCC2)c1 | 15.2% (inactive)
CC(C)(C)c1ccc(/C=C2\SC(=O)N=C2N)cc1 | 33.6% (inactive)
CCOC(=O)CNc1nc(Cl)nc(Nc2ccccc2)n1 | 6.65% (inactive)

SMILES | inhibition
O=C(CCCN1C(=O)/C(=C\c2ccco2)SC1=S)Nc1cccc2ccccc12 | 30.1% (inactive)
CN(CC(=O)NC1CCCC1)S(=O)(=O)c1cnc[nH]1 | -0.93% (inactive)
Cc1cc(OC(=O)c2ccccc2)c([N+](=O)[O-])c(=O)[nH]1 | -2.98% (inactive)
O=C(CSc1nc2ccccc2[nH]1)c1cccs1 | 8.11% (inactive)
Cc1ccnc(NC(=O)c2ccc(Cl)c([N+](=O)[O-])c2)c1 | 28.8% (inactive)
CC(NC(=S)Nc1ccc(S(N)(=O)=O)cc1)c1ccc2c(c1)OCO2 (centres undefined) | 70% (active)
CCC(O)C1CCN(Cc2cn(-c3ccc(OC)cc3)nc2-c2cccc(F)c2)CC1 (centres undefined) | 30.3% (inactive)
O=C(CN1CCN(Cc2ccc(F)cc2Cl)C1=O)NCc1cccs1 | -13% (inactive)
Cn1c(=O)c2c(nc(CN3CCOCC3)n2Cc2ccccc2)n(C)c1=O | -4.56% (inactive)
CCN=c1sc(C(=O)Nc2ccccc2)c(C)n1CC | -3.21% (inactive)
Cc1[nH][nH]c(=O)c1C(c1ccc2c(c1)OCO2)c1c(C)[nH][nH]c1=O | 25.9% (inactive)
CC(C)NC(=O)/C(C#N)=C\c1ccc(N(C)C)c(Br)c1 | 64.6% (active)
Oc1ccc(Br)cc1C=Nc1ccc2[nH]ncc2c1 | -4.98% (inactive)
Cc1c(Cl)cccc1NC(=S)N(Cc1ccccc1)Cc1cccnc1 | 90.4% (active)
CC(C)c1cc(NCc2ccccn2)n2c(nc3ccccc32)c1C#N | 8.36% (inactive)
CCC(C(=O)Nc1ccc2c(c1)OCCO2)c1ccccc1 (centres undefined) | 4.21% (inactive)
Cc1cc(OCCCN2CCN(Cc3ccccc3)CC2)ccc1[N+](=O)[O-] | 94.3% (active)
Cc1ccccc1CC1(CO)CCCN(Cc2ccc3c(c2)OCCO3)C1 (centres undefined) | 70.2% (active)
CCOC(=O)Cc1csc(NC(=O)C(C)(C)C)n1 | -0.74% (inactive)
